# Assay outcomes: PubChem BioAssay, several laboratories
# Mtb FBA inh: Mtb FBA enzyme inhibitors, primary screen, biochemical, fluorescence, strain H37Rv; Fructose-bisphosphate aldolase (Mycobacterium tuberculosis (strain ATCC 25618 / H37Rv)), …; purified M. tuberculosis FBA, fluorescence read-out; inhibition, % at 1 µM; 360,000 compounds, 2.3% hits; AID 588726, 2011;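 also: 0% = vehicle and 100% = reference inhibitor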
# Target sequence (P9WQA3 whole entry, looked up): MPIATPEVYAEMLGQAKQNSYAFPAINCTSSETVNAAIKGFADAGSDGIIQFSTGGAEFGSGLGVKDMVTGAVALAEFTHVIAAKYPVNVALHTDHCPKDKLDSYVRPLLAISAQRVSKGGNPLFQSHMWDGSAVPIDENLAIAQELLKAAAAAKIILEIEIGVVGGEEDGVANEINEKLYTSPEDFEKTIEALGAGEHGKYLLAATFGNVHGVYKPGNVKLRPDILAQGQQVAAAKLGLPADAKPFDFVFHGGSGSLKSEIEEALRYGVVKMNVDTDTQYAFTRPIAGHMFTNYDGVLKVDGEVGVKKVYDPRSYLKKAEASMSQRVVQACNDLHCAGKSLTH
# SARS 3CLpro inh: SARS-CoV 3CLpro protease inhibitors, primary screen, biochemical, quenched FRET; Replicase polyprotein 1ab (Severe acute respiratory syndrome coronavirus), P0C6X7; recombinant SARS-CoV 3CLpro, quenched FRET peptide cleavage; inhibition, % at 6 µM; 290,000 compounds, 0.14% hits; AID 1706, 2009; in the data active = inhibition above about 12%
# Vc quorum ag: inducers of Vibrio cholerae quorum light production without autoinducers, primary screen, BH1578 luxS cqsA deficient, single point; V. cholerae BH1578 lux reporter, luminescence, 6 h; activation, % at 18.7 µM; 350,000 compounds, 0.16% hits; AID 588436, 2011; in the data active = activation mostly above about 9.7%, no sharp cut-off
# GDH-TPI counter-1: GDH-TPI coupling enzyme inhibitors, primary screen, artefact control for M. tuberculosis FBA inhibitor project, biochemical, absorbance, full deck; GDH-TPI coupled enzyme counterscreen, NADH absorbance; inhibition, % at 4.8 µM; 360,000 compounds, 1.2% hits; AID 588335, 2011; in the data active = inhibition above about 30%;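 also: 0% = DMSO wells and 100% = wells lacking the enzyme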
# PrPC surface inh: inhibitors of human cell surface prion protein PrPC, primary screen, cell-based, TR-FRET. 370,000 compounds, 0.43% hits. AID 720596, 2013. inhibition, % at 13.8 µM. Major prion protein (Homo sapiens), P04156. TR-FRET read-out; in the data active = inhibition above about 24%; also: 0% = median of the test wells and 100% = reference compound wells
# Mtb FBA inh conf: M. tuberculosis aldolase blockers, biochemical, fluorescence, strain H37Rv, confirmation. inhibition, % at 1 µM. shares compounds with Mtb FBA inh. purified M. tuberculosis FBA, fluorescence read-out. AID 651616, 2012. 5,600 compounds, 78% hits;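 also: 0% = vehicle wells and 100% = reference inhibitor wells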
# GDH-TPI counter-2: GDH-TPI coupling enzyme inhibitors, artefact control for M. tuberculosis FBA inhibitor project, biochemical, fluorescence, high throughput; shares compounds with Mtb FBA inh; 5,600 compounds, 81% hits; inhibition, % at 1 µM; GDH-TPI coupled enzyme counterscreen; in the data active = inhibition above about 10%
# * = called active by the depositor; i = inactive; x = no result given; + = active, no number. Rows were chosen to be rich in hits. Some 3.9% of all compounds tested hit in one or more screens of this group. Rule as the data show it, unless noted: active = inhibition above about 27%; inactive = the rest.
SMILES,Mtb FBA inh,SARS 3CLpro inh,Vc quorum ag,GDH-TPI counter-1,PrPC surface inh,Mtb FBA inh conf,GDH-TPI counter-2
Cc1ccc2nc3c(c(N)c2c1)CCN3c1ccccc1,29.4*,5.8,i,15.0,-6.1,+,+
COc1ccc(C(=O)c2sc3nc(-c4ccc(OC)cc4)ccc3c2N)cc1,33.9*,-1.7,i,18.7,-6.8,27.9*,31.0*
NC(=O)c1ccccc1N=Cc1cccnc1,19.6,x,-0.9,-0.4,0.4,x,x
O=c1oc2ccc3ccccc3c2cc1-c1nnc(-c2ccccc2)o1,50.9*,-4.7,0.6,1.3,-0.9,39.3*,32.3*
O=C(CSc1nc2scc(-c3ccccc3)c2c(=O)[nH]1)Nc1ccccc1,33.3*,-4.6,-0.4,15.0,-5.2,-6.7,-6.0
CC[n+]1c(/C=C(\C)SC)sc2ccccc21,1.6,-0.5,i,13.2,-1.3,x,x
Cc1nn(CCc2nn[nH]n2)c2nc(-c3ccc(C4CCCCC4)cc3)cc(C(F)(F)F)c12,1.2,0.9,-0.2,0.0,-0.6,x,x
CC(C)C[C@H](NC(=O)c1nc[nH]c1C(=O)NC(c1ccccc1)c1ccccc1)C(=O)OC(C)(C)C,-1.2,7.7,-0.3,10.8,13.4,x,x
O=[N+]([O-])c1ccn(-c2nc(-c3cccs3)cc(C(F)(F)F)n2)n1,2.0,3.5,-0.4,28.6,-8.7,x,x
c1ccc(COc2cccc(-c3cc4nc(NCCc5ccncc5)ccn4n3)c2)cc1,16.1,x,i,14.2,1.7,x,x
CC(Cc1ccccn1)NC(=O)c1ccc(OC2CCN(CCc3ccccc3)CC2)cc1 (centres undefined),2.2,-3.7,i,-1.3,-6.5,x,x
O=C1NC(c2ccc(O)cc2)Nc2ccccc21 (centres undefined),36.5*,-3.5,-2.0,7.5,-3.5,39.3*,33.9*
CC(C)Cn1c(/C=C/c2ccccc2)nc2ccccc21,77.9*,-3.0,-2.7,38.8*,10.6,91.8*,66.7*
CCCCOc1ccc(C(=O)N/C(=C/C=C/c2ccccc2)C(=O)NCCCO)cc1,1.3,-0.3,-0.2,25.9,-2.3,x,x
CCCCOc1ccccc1C1C(C(=O)OC)=CN(CC)C=C1C(=O)OC,62.8*,-8.2,i,20.4,8.0,7.4,1.4
COc1ccc2oc(-c3ccccc3)c(C(N)=O)c2c1,99.0*,2.7,i,20.6,-4.8,109.5*,87.8*
CC(C)CCOCC(=O)Oc1ccccc1C(=O)O,33.5*,0.2,-0.1,-3.2,3.0,-4.5,-4.1
Cc1ccc(C=Nc2ccccc2C(=O)Nc2ccccc2)cc1,38.8*,1.4,-0.1,7.1,-6.7,136.2*,102.6*
CCOC(=O)CNC(=O)CSc1nc(Cc2ccccc2)nc2ccccc12,-1.2,2.9,7.7,1.7,18.3,x,x
CCN1CCCC1CNC(=O)c1cc2cc(F)ccc2[nH]1 (centres undefined),30.0*,5.7,-1.4,-0.7,2.3,+,+
